Measured values published in patent publication US20100081621, “Crystal structure of the catalytic domain of the viral restriction factor APOBEC3G” (published 2010).

biological target: APOBEC3G R374E/R376D (Homo sapiens, UniProt Q9HC16 Q9HC16:1-384, R374E,R376D); assay: FP; binding impaired by 46%; 5 mM MgCl2, 37 C; conditions: tags: Sf9, pAcG2T; label: internal fluorescein-dT; ssDNA; [15 (fluorescein-dT)]
Experimental: Apo3G-DNA binding were monitored by changes in steady state fluorescence depolarization (rotational anisotropy). Reaction mixtures (70 μl), containing an F-labeled DNA ([…]) in buffer (50 mM HEPES, pH 7.3, 1 mM DTT and 5 mM MgCl₂) and varying concentration of 0 to 500 nM Apo3G, were incubated at 37° C. The sequence of the ssDNA is: tta gat gag tgt aa(FdT) gtg ata tat gtg tat. Rotational anisotropy was measured as described previously (Chelico et al., 2006). The fraction of DNA bound to protein was determined as described previously (Bertram et al., 2004).

APOBEC3G R374E/R376D, sequence (Q9HC16 whole entry R374E/R376D, one chain of several): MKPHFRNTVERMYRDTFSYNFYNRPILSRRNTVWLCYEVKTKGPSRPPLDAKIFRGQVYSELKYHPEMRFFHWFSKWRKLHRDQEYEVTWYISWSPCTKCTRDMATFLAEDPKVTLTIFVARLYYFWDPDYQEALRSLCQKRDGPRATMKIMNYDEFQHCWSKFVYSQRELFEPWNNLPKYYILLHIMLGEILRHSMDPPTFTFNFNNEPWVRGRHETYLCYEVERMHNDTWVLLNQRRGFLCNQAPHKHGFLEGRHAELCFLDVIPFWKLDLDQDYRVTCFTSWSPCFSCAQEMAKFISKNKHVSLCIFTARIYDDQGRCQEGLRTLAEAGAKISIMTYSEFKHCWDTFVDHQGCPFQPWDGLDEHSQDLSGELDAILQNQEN

Sequence	binding signal
TTAGATGAGTGTAATGTGATATATGTGTAT	54 % of wt
